Laboratory results: PubChem BioAssay (Tox21)
Where “and” joins values, the source holds several entries; their conditions need not be identical. Equal values may be shown once. Inconclusive results are not listed. A structure can be active in one record and inactive in another. Calls of active or inactive are those of the source. Calls follow the shape of the dose curve; as a rule, active = well fitted curve in the direction sought with a large enough effect in the repeat runs; inconclusive = weak or mixed curves; inactive = no such curve, though single readings can be large; an effect the other way counts as inactive or inconclusive.

Experiments:
[1] = qHTS RealTime-Glo MT Cell Viability Assay in HEK293 cells - 16 hour (AID 1224872); also: nearly all actives have a fitted effect of over 50% in size; also: potency is read from the fitted curve at half-maximal effect
Outline: (§1)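 Luminescence generated by NanoLuc from substrate produced by living HEK293 cells served as the viability signal. Each value reflects the reading at its stated time point during continuous 40 h compound exposure at 37 C.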

[2] = qHTS RealTime-Glo MT Cell Viability Assay in HepG2 cells - 8 hour (AID 1224873); also: nearly all actives have a fitted effect of over 55% in size; also: potency is read from the fitted curve at half-maximal effect
Outline: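 HepG2 cells (600/well) mixed with RealTime-Glo MT reagent, settled 5 h at 37 C/5% CO2 before compound addition. Nonlytic NanoLuc luminescence from viable-cell prosubstrate reduction read repeatedly during 40 h treatment at 37 C.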

[3] = qHTS RealTime-Glo MT Cell Viability Assay in HEK293 cells - 40 hour (AID 1224874); conditions: RealTime-Glo luminescence; max response: stronger effect = lower value; also: nearly all actives have a fitted effect of over 50% in size; also: potency is read from the fitted curve at half-maximal effect
Outline: (§2)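 Viable HEK293 cells reduce a cell-permeant prosubstrate; the product diffuses out and is consumed by NanoLuc in the medium to give light. Compounds went in after a 5 h incubation and plates were read over the treatment course.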

[4] = A CellTox Green Cytotoxicity Assay to monitor cytotoxicity in HEK293 cells - 24 hour (AID 1224875); also: nearly all actives have a fitted effect of over 45% in size; also: potency is read from the fitted curve at half-maximal effect
Outline: (§3)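 Fluorescence intensity, read at 0, 8, 16, 24, 32 and 40 h of compound treatment, reflected dye binding to DNA of dead HEK293 cells; compounds (23 nL, DMSO) were added 5 h after plating cells with reagent.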

[5] = A CellTox Green Cytotoxicity Assay to monitor cytotoxicity in HepG2 cells - 16 hour (AID 1224876); also: nearly all actives have a fitted effect of over 45% in size; also: potency is read from the fitted curve at half-maximal effect
Outline: (§4)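 Using 1536-well format, dye-containing HepG2 suspension was seeded, allowed 5 h at 37 C/5% CO2, dosed by pintool with compounds, positive and negative controls, and imaged for fluorescence across 40 h.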

[6] = qHTS RealTime-Glo MT Cell Viability Assay in HepG2 cells - 32 hour (AID 1224877); also: nearly all actives have a fitted effect of over 55% in size; also: potency is read from the fitted curve at half-maximal effect
Outline: (§5)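 Tox21 10K library screened in qHTS format on HepG2 cells carrying RealTime-Glo reagents. Compounds were added after a 5 h preincubation, and the luminescent signal from continuous culture was measured repeatedly during 40 h treatment.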

[7] = A CellTox Green Cytotoxicity Assay to monitor cytotoxicity in HepG2 cells - 24 hour (AID 1224878); also: nearly all actives have a fitted effect of over 45% in size; also: potency is read from the fitted curve at half-maximal effect
Outline: as §4

[8] = A CellTox Green Cytotoxicity Assay to monitor cytotoxicity in HepG2 cells - 40 hour (AID 1224879); also: nearly all actives have a fitted effect of over 40% in size; also: potency is read from the fitted curve at half-maximal effect
Outline: as §4

[9] = qHTS RealTime-Glo MT Cell Viability Assay in HEK293 cells - 0 hour (AID 1224880); also: top concentration of the series differs between compounds; nearly all actives have a fitted effect of over 45% in size
Outline: as §2

[10] = A CellTox Green Cytotoxicity Assay to monitor cytotoxicity in HepG2 cells - 32 hour (AID 1224883); also: nearly all actives have a fitted effect of over 50% in size; also: potency is read from the fitted curve at half-maximal effect
Outline: as §4

[11] = qHTS RealTime-Glo MT Cell Viability Assay in HepG2 cells - 16 hour (AID 1224885); also: nearly all actives have a fitted effect of over 50% in size; also: potency is read from the fitted curve at half-maximal effect
Outline: as §5

[12] = qHTS RealTime-Glo MT Cell Viability Assay in HEK293 cells - 24 hour (AID 1224886); also: nearly all actives have a fitted effect of over 50% in size; also: potency is read from the fitted curve at half-maximal effect
Outline: as §1

[13] = qHTS RealTime-Glo MT Cell Viability Assay in HEK293 cells - 8 hour (AID 1224887); also: nearly all actives have a fitted effect of over 50% in size; also: potency is read from the fitted curve at half-maximal effect
Outline: as §2

[14] = A CellTox Green Cytotoxicity Assay to monitor cytotoxicity in HEK293 cells - 16 hour (AID 1224888); also: nearly all actives have a fitted effect of over 35% in size; also: potency is read from the fitted curve at half-maximal effect
Outline: as §3

[15] = qHTS RealTime-Glo MT Cell Viability Assay in HepG2 cells - 0 hour (AID 1224889); also: nearly all actives have a fitted effect of over 50% in size
Outline: as §5

[16] = A CellTox Green Cytotoxicity Assay to monitor cytotoxicity in HepG2 cells - 8 hour (AID 1224890); also: nearly all actives have a fitted effect of over 45% in size; also: potency is read from the fitted curve at half-maximal effect
Outline: as §4

[17] = qHTS assay to identify small molecule antagonists of the estrogen receptor alpha (ER-alpha) signaling pathway using the BG1 cell line in the presence of 0.1 nM 17-beta-estradiol - cell viability counter screen (AID 1259241); also: nearly all actives have a fitted effect of over 40% in size
Outline: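 The cell line endogenously expresses full-length ER-alpha and carries four EREs driving luciferase. Cells are cultured 5 days hormone-free, treated 22 hr with compounds and 0.1 nM estradiol, then viability is read by fluorescence.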

[18] = A CellTox Green Cytotoxicity Assay to monitor cytotoxicity in HEK293 cells - 32 hour (AID 1224881); also: nearly all actives have a fitted effect of over 40% in size; also: potency is read from the fitted curve at half-maximal effect
Outline: as §3

[19] = A CellTox Green Cytotoxicity Assay to monitor cytotoxicity in HepG2 cells - 0 hour (AID 1224882); also: nearly all actives have a fitted effect of over 35% in size
Outline: as §4

[20] = A CellTox Green Cytotoxicity Assay to monitor cytotoxicity in HEK293 cells - 8 hour (AID 1224884); also: nearly all actives have a fitted effect of over 35% in size
Outline: as §3
% is scaled to controls: 0 for no effect and ±100 for the full control effect.

Clc1ccc(-c2ccccc2)cc1
inactive: Potency [1] | Potency [2] | max response [3] -16.9% | Potency [4] | Potency [5] | Potency [6] | Potency [7] | Potency [8] | Potency [9] | Potency [10] | Potency [11] | Potency [12] | Potency [13] | Potency [14] | Potency [15] | Potency [16] | Potency [17]

N#CNC#N
inactive: Potency [1] | Potency [2] | max response [3] 1.5% | Potency [4] | Potency [5] | Potency [6] | Potency [7] | Potency [8] | Potency [18] | Potency [19] | Potency [10] | Potency [11] | Potency [12] | Potency [13] | Potency [14] | Potency [15] | Potency [16] | Potency [17]

C[C@]12CC[C@@H]3c4ccc(OC(=O)N(CCCl)CCCl)cc4CC[C@H]3[C@@H]1CC[C@@H]2O
inactive: Potency [1] | Potency [2] | max response [3] -6.19% | Potency [4] | Potency [5] | Potency [6] | Potency [7] | Potency [8] | Potency [9] | Potency [18] | Potency [10] | Potency [20] | Potency [11] | Potency [12] | Potency [13] | Potency [14] | Potency [15] | Potency [16] | Potency [17]

FC(F)(F)c1cccc(C2=CCN(CCc3ccc4ccccc4c3)CC2)c1
inactive: Potency [1] | Potency [2] | max response [3] 2.33% | Potency [4] | Potency [5] | Potency [6] | Potency [7] | Potency [8] | Potency [18] | Potency [19] | Potency [10] | Potency [20] | Potency [11] | Potency [12] | Potency [13] | Potency [16] | Potency [17]

CCCN(CCC)c1c([N+](=O)[O-])cc(S(N)(=O)=O)cc1[N+](=O)[O-]
active: Potency [1] 16.5 µM | Potency [2] 24.5 µM | Potency [3] 35.4 µM | Potency [4] 23.3 µM | Potency [5] 33.5 µM | Potency [6] 43.6 µM | Potency [7] 13.1 µM | Potency [18] 26.2 µM | Potency [10] 26.2 µM | Potency [11] 24.5 µM | Potency [12] 23.3 µM | Potency [13] 31.6 µM | Potency [14] 52.2 µM | Potency [16] 23.3 µM
inactive: Potency [9] | Potency [19] | Potency [15]

CC(C)C1CCC(Cc2ccc(Cl)cc2)C1(O)Cn1cncn1 (stereo not given)
inactive: Potency [9] | Potency [19] | Potency [14] | Potency [15] | Potency [17]
active: Potency [1] 12.2 µM | Potency [2] 24.3 µM | Potency [3] 10.9 µM | Potency [4] 24.3 µM | Potency [5] 48.5 µM | Potency [6] 48.5 µM | Potency [7] 43.2 µM | Potency [8] 43.2 µM | Potency [18] 34.3 µM | Potency [10] 43.2 µM | Potency [11] 34.3 µM | Potency [12] 12.2 µM | Potency [13] 13.7 µM | Potency [16] 54.4 µM

c1ccc2cc3c(cc2c1)-c1cccc2cccc-3c12
inactive: Potency [1] | Potency [2] | max response [3] 18.7% | Potency [4] | Potency [5] | Potency [6] | Potency [7] | Potency [9] | Potency [18] | Potency [19] | Potency [10] | Potency [20] | Potency [11] | Potency [12] | Potency [13] | Potency [14] | Potency [15] | Potency [16]

N#C/C=C/c1ccccc1
inactive: Potency [1] | Potency [2] | max response [3] -0.121% | Potency [4] | Potency [5] | Potency [6] | Potency [7] | Potency [8] | Potency [9] | Potency [18] | Potency [19] | Potency [10] | Potency [11] | Potency [12] | Potency [13] | Potency [15] | Potency [16] | Potency [17]

N#CCCC(Br)(C#N)CBr (stereo not given)
inactive: Potency [9] | Potency [19] | Potency [17]
active: Potency [1] 38.9 µM | Potency [2] 49 µM | Potency [3] 21.9 µM | Potency [4] 54.9 µM | Potency [5] 43.6 µM | Potency [6] 34.7 µM | Potency [7] 38.9 µM | Potency [8] 24.5 µM | Potency [18] 54.9 µM | Potency [10] 30.9 µM | Potency [11] 38.9 µM | Potency [12] 24.5 µM | Potency [13] 49 µM | Potency [14] 54.9 µM

O=c1[nH]c2ccccc2n1C1CCN(CCCC(c2ccc(F)cc2)c2ccc(F)cc2)CC1
43.6 µM (active) and inactive: Potency [2] | Potency [7]
54.9 µM (active) and inactive: Potency [16]
active: Potency [1] 13.8 µM and 19 µM | Potency [3] 17.4 µM and 16.9 µM | Potency [8] 19.5 µM and 21.3 µM | Potency [10] 24.5 µM | Potency [12] 12.3 µM and 16.9 µM | Potency [13] 15.5 µM
49 µM (active) and inactive: Potency [5] | Potency [18] | Potency [11]
34.7 µM (active) and inactive: Potency [6]
inactive: Potency [4] | Potency [19] | Potency [20] | Potency [14] | Potency [15]

C=COCCCl
inactive: Potency [1] | Potency [2] | max response [3] 15.2% | Potency [4] | Potency [5] | Potency [6] | Potency [7] | Potency [8] | Potency [18] | Potency [19] | Potency [10] | Potency [11] | Potency [12] | Potency [13] | Potency [14] | Potency [15] | Potency [16] | Potency [17]

COc1ccc(OC)c(CC(C)N)c1 (stereo not given)
inactive: Potency [1] | Potency [2] | max response [3] -2.46% | Potency [4] | Potency [5] | Potency [6] | Potency [7] | Potency [8] | Potency [9] | Potency [18] | Potency [19] | Potency [10] | Potency [11] | Potency [12] | Potency [13] | Potency [14] | Potency [15] | Potency [16] | Potency [17]
